From PubChem BioAssay (NCI)
The panel holds about 83,000 compounds, 20% with a hit somewhere; the sample as a whole holds those more often.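 Step 1: grow cells in 96-well plates. Step 2: add test compound at a single concentration. Step 3: incubate 48 h. Step 4: record percent growth.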 A number with no mark means an inactive call. Active and inactive are the calls of the source. The calls were made as follows: active = growth percent below 10; inactive = the rest.

Tested on: HL-60(TB) leukemia
Experiment: NCI-60 one-dose screen, 48 h (100 = growth as untreated, 0 = no growth, -100 = all killed)
Settings: 10 µM unless noted

Structure (SMILES) | growth
O=C1/C(=C/c2ccccc2O)C(=S)SN1Cc1ccco1 | 92%
Nc1cc(N)c(N)cc1N | 29.1%
O=C(/C=C/c1ccc2ccccc2c1)Nc1ncc(Cc2ccccc2)s1 | 94.4%
O=C(Oc1cccc2ccccc12)Oc1cccc2ccccc12 | 88.4%
COC(=O)c1c(NC(=O)CSc2nnnn2-c2ccc(OC)cc2)sc(C)c1C | -6.74% (active)
O=C1Nc2ccccc2/C1=C/c1nc2ccccc2c(=O)[nH]1 | 102%
CCN(CC)CCN1C(=O)c2c(c3c4ccccc4[nH]c3c3ccc4ccccc4c23)C1=O | -23.7% (active)
Clc1ccc(N/N=C(/c2ccccc2)c2ccccn2)nc1 | 3.11% (active)
CC(C)CCC[C@@H](C)[C@H]1CC[C@H]2[C@@H]3CC[C@H]4C/C(=N/O)CC[C@]4(C)[C@H]3CC[C@]12C | 104%
CCc1ccc(Cc2cnc(NC(=O)c3cc(C)oc3C)s2)cc1 | -21.3% (active)
O=S(=O)(Nc1cc(Cl)ccc1Cl)c1ccc(-c2cnc(C3CC3)o2)cc1 | 0.302% (active)
CC[C@]1(O)C[C@H]2CN(CCc3c([nH]c4ccccc34)C(C(=O)OC)(c3cc4c(cc3OC)N(C)[C@H]3[C@@](O)(C(=O)OC)[C@H](OC(C)=O)[C@]5(CC)[C@@H]6C[C@@H]6CN6CC[C@]43[C@@H]65)C2)C1 (stereo not given in full) | -30.9% (active)
CCCCCN(CCCCC)CC(O)c1c(Cl)ccc2ccccc12 (stereo not given) | 87.6%
C=CC1(C)C(O[Si](C)(C)C(C)(C)C)CC2C3OC(=O)NC31c1cccc3c1[C@H](C(=O)N3C)C2(C)C (stereo not given in full) | 22.9%
Nc1ccc(C2c3ccccc3Oc3ccccc32)cc1 | 115%
C#C[C@@]1(O)[C@@H](CO)O[C@@H](n2cc(-c3ccco3)c3c(N)ncnc32)[C@@H]1O | 89%
Cc1nn(-c2ccc(Cl)cc2)c2ncnc(N/N=C/c3cccc([N+](=O)[O-])c3)c12 | 31%
NS(=O)(=O)c1ccc(NC(=O)/C(=C\c2ccc(Cl)cc2Cl)NC(=O)c2ccccc2)cc1 | 84.8%
COc1ccc2[nH]c(=O)c(/C=C/C(=O)c3ccc(Nc4nccc(-c5ccc6ccccc6c5)n4)cc3)cc2c1 | 97.6%
Cn1c(NCCc2ccc(O)c(O)c2)nc2c1c(=O)n(Cc1ccc(Cl)cc1)c(=O)n2C | 13.2%

Structure (SMILES) | growth
COc1cc(-c2cc(/C=C/C(C)=O)[nH]n2)cc(OC)c1OC | 66.7%
C=C(C)COC(=O)c1ccccc1C(=O)OCC1(C)CO1 (stereo not given) | 133%
O=C(O)C(c1ccccc1)N1C(=O)CSC1=S (stereo not given) | 129%
COc1ccc(-c2nc3c(c(-c4ccc(Cl)cc4)nn3-c3ccccc3)c(-c3ccccc3)c2C#N)cc1 | 114%
CCCCn1c(=O)c2c(nc3n2CCCN3CCc2ccc(OCC(=O)NCCN(CC)CC)cc2)n(CCCC)c1=O | 67.3%
c1ccc(CNc2nc(Nc3ccccc3)nc3ccccc23)cc1 | 95.6%
COc1ccc(/C=C2\NC(=S)NC2=O)cc1 | 91.6%
Cc1cccc(-c2cn3ccnc3c(-c3ccc4ncn(Cc5ccccc5)c4c3)n2)c1 | 81.8%
O=C(N/N=C/c1ccc([N+](=O)[O-])cc1)c1ccccc1Nc1ccnc(C(F)(F)F)c1 | 78.4%
Cn1cc(-c2nonc2-c2c[nH]c3ccccc23)c2cc(Br)ccc21 | 38.2%
NC(=O)C(=O)c1ccccc1NC=O | 101%
Cc1cc(O)ccc1C1=NN(c2ccc(S(C)(=O)=O)cc2)C(=O)CC1 | 52.6%
CCN1CCN(CCCN(C[C@H]2Cc3ccccc3CN2)[C@H]2CCCc3cccnc32)CC1 | 62.8%
C[C@@H]1CC2C3CCC4=CC(=O)C=C[C@]4(C)[C@@]3(Cl)[C@@H](O)C[C@]2(C)[C@@]1(OC(=O)c1ccco1)C(=O)CCl (stereo not given in full) | 78.2%
CCN(CC)CCN1C(=O)c2c(c(C)c3c(oc4ccc(OC)cc43)c2C)C1=O | 93.3%
COc1cc(Nc2cc(C)nc(N3CCN(c4ccnc5cc(Cl)ccc45)CC3)n2)cc(OC)c1 | -6.44% (active)
Cc1cnc2nc(-c3ccc(N(C)C)cc3)cn2c1 | 90.7%
O=C1N(c2ccccc2)C(=S)N[C@]12[C@H](c1ccccc1)C1CCCN1[C@]21C(=O)NC2C=CC(Cl)=C[C@H]21 (stereo not given in full) | 81.5%
O=C(Oc1ccc[nH]c1=O)c1cccc(Cl)c1 | 87.6%
O=[N+]([O-])c1ccc(/C(=C/c2ccccc2)[n+]2ccccc2)cc1 | 110%
